# Results with a measured potency or affinity are listed apart.
# System: Candida albicans
# Conditions: 20 µM
row,SMILES,Inhibition [%]
1,CNCCCCOc1ccccc1Cc1ccccc1.Cl,1.66
2,CCCCCCCCCCC[C@@H](C[C@@H]1OC(=O)[C@H]1CCCCCC)OC(=O)[C@H](CC(C)C)NC=O [ORLISTAT],1.01
3,CC(C)[N+]1(C)C2CCC1CC(OC(=O)C(CO)c1ccccc1)C2.[Br-] (configuration not stated),0.17
4,CC(CN1c2ccccc2Sc2ccccc21)N(C)C.Cl (configuration not stated) [PROMETHAZINE HYDROCHLORIDE],3.31
5,CN1CCc2cc(Cl)c(O)cc2[C@@H](c2ccccc2)C1.Cl,1.81
6,CN(C)CCCN1c2ccccc2Sc2ccc(Cl)cc21.Cl [CHLORPROMAZINE HYDROCHLORIDE],0.59
7,CN1CCN(C2=Nc3cc(F)ccc3Cc3ccccc32)CC1 [FLUPERLAPINE],3.99
8,O=C1Nc2ccc(Cl)cc2[C@@](C#CC2CC2)(C(F)(F)F)O1 [EFAVIRENZ],3.86
9,C#C[C@]1(O)CC[C@H]2[C@@H]3CCc4cc(O)ccc4[C@H]3CC[C@@]21C [ETHINYL ESTRADIOL],2.87
10,NNCCc1ccccc1.O=S(=O)(O)O [PHENELZINE SULFATE],4.34
11,CCC(=O)O[C@]1(C(=O)CCl)[C@@H](C)C[C@H]2[C@@H]3CCC4=CC(=O)C=C[C@]4(C)[C@@]3(F)[C@@H](O)C[C@@]21C [CLOBETASOL PROPIONATE],0.73
12,CCN1CC(CCN2CCOCC2)C(c2ccccc2)(c2ccccc2)C1=O.Cl (configuration not stated),4.41
13,C[C@@H]1CN(CCCn2c3ccccc3c3ccccc32)C[C@H](C)N1.Cl.O,0.45
14,CC(C(=O)O)c1cccc(C(=O)c2ccccc2)c1 (configuration not stated) [KETOPROFEN],5.45
15,CCCSc1ccc2[nH]c(NC(=O)OC)nc2c1 [ALBENDAZOLE],2.62
16,CCOC(=O)[C@H](CCc1ccccc1)N[C@@H](C)C(=O)N1[C@H](C(=O)O)C[C@@H]2CCC[C@@H]21,1.9
17,CC(C)(C(=O)c1cccnc1)c1cccnc1 [METYRAPONE],2.49
18,NNC(=O)c1ccncc1 [ISONIAZID],3.95
19,CC(=O)OCC(=O)[C@@]1(O)CC[C@H]2[C@@H]3CCC4=CC(=O)C=C[C@]4(C)[C@H]3[C@@H](O)C[C@@]21C [PREDNISOLONE ACETATE],0.73

row,SMILES,Inhibition [%]
1,CC(C)[C@H](N)C(=O)OCCOCn1cnc2c(=O)nc(N)[nH]c21.Cl [VALACYCLOVIR HYDROCHLORIDE],3.14
2,CC(C[N+](C)(C)C)OC(N)=O.[Cl-] (configuration not stated) [BETHANECHOL CHLORIDE],0.53
3,NC(=O)N1c2ccccc2CC(=O)c2ccccc21 [OXCARBAZEPINE],2.7
4,CS(=O)(=O)O.Cc1ccc(NC(=O)c2ccc(CN3CCN(C)CC3)cc2)cc1Nc1nccc(-c2cccnc2)n1 [IMATINIB MESYLATE],2.45
5,CN(C)C(=O)Oc1ccc[n+](C)c1.[Br-] [PYRIDOSTIGMINE BROMIDE],1.97
6,CN1CCC(=C2c3ccccc3CCc3sccc32)CC1.O=C(O)/C=C\C(=O)O,3.52
7,CC(=O)O.NCc1ccc(S(N)(=O)=O)cc1 [MAFENIDE ACETATE],0.67
8,CC(=O)O[C@@]12CO[C@@H]1C[C@H](O)[C@@]1(C)C(=O)[C@H](O)C3=C(C)[C@@H](OC(=O)[C@H](O)[C@@H](NC(=O)OC(C)(C)C)c4ccccc4)C[C@](O)([C@@H](OC(=O)c4ccccc4)[C@H]21)C3(C)C,1.38
9,CC(C)c1nc(CN(C)C(=O)N[C@H](C(=O)N[C@@H](Cc2ccccc2)C[C@H](O)[C@H](Cc2ccccc2)NC(=O)OCc2cncs2)C(C)C)cs1 [RITONAVIR],1.82
10,CCN1CCC[C@H]1CNC(=O)c1cc(S(N)(=O)=O)ccc1OC [LEVOSULPIRIDE],2.16
11,Cn1ccnc1S [METHIMAZOLE],5.56
12,C/C=C1/[C@H]2C=C(C)C[C@]1(N)c1ccc(O)nc1C2,2.85
13,CC(=O)OCC(=O)[C@@]1(O)CC[C@H]2[C@@H]3C[C@H](C)C4=CC(=O)C=C[C@]4(C)[C@H]3[C@@H](O)C[C@@]21C [METHYLPREDNISOLONE ACETATE],-0.69
14,Cc1ccc(N(CC2=NCCN2)c2cccc(O)c2)cc1 [PHENTOLAMINE],2.06
15,COC1=CC(=O)C[C@@H](C)[C@]12Oc1c(Cl)c(OC)cc(OC)c1C2=O [GRISEOFULVIN],3.42
16,Cc1ccc(C)c(OCCCC(C)(C)C(=O)O)c1 [GEMFIBROZIL],8.15
17,C[C@]12C=CC(=O)C=C1CC[C@@H]1[C@@H]2[C@@H](O)C[C@@]2(C)[C@H]1CC[C@]2(O)C(=O)COC(=O)CCC(=O)[O-].[Na+] [PREDNISOLONE SODIUM SUCCINATE],-0.07
18,O=C1N=C([O-])NC1(c1ccccc1)c1ccccc1.[Na+] [PHENYTOIN SODIUM],2.49

# Source: ChEMBL document CHEMBL4513141, “CO-ADD screening of NIH (USA) - Clinical Collection” (2021)
